Here are results for 8 compounds from PubChem BioAssay (NCI).

The panel holds about 83,000 compounds, 20% with a hit somewhere; the sample as a whole holds those more often.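 How to read the values: 0–100, growth inhibition (40 = 60% inhibited); 0, no net growth; -100 to 0, cell death (-40 = 40% of starting cells died; -100 = all dead).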 A number with no mark means an inactive call. Calls of active or inactive are those of the source. Rule for the calls: active = growth percent below 10; inactive = the rest.

Common to all, as to assay: NCI-60 one-dose screen, 48 h (100 = growth as untreated, 0 = no growth, -100 = all killed)
For one assay, the system named is K-562 leukemia. As to conditions: 10 µM unless noted.
Another assay has as its system MALME-3M melanoma. As to conditions: 10 µM unless noted.
In another assay the test system is MDA-MB-231 breast. To be noted: 10 µM unless noted.
For another assay, the system named is RXF 393 renal. To be noted: 10 µM unless noted.
The test system of another assay is SF-268 CNS. To be noted: 10 µM unless noted.
For a further assay, the system named is SF-295 CNS. To be noted: 10 µM unless noted.
In the next assay the test system is SF-539 CNS. As to conditions: 10 µM unless noted.
The test system of another assay is UACC-257 melanoma. As to conditions: 10 µM unless noted.
A further assay relates to M14 melanoma. As to conditions: 10 µM unless noted.
Another assay relates to HCT-15 colon. As to conditions: 10 µM unless noted.
Another assay deals with HT29 colon. As to conditions: 10 µM unless noted.
The test system of the next assay is SNB-75 CNS. To be noted: 10 µM unless noted.
The test system of a further assay is SNB-19 CNS. To be noted: 10 µM unless noted.
The subject of the next assay is U251 CNS. As to conditions: 10 µM unless noted.
A further assay has as its system PC-3 prostate. To be noted: 10 µM unless noted.
The test system of a further assay is SK-MEL-5 melanoma. To be noted: 10 µM unless noted.
Another assay relates to UACC-62 melanoma. To be noted: 10 µM unless noted.
A further assay relates to LOX IMVI melanoma. To be noted: 10 µM unless noted.
In a further assay the test system is SK-MEL-28 melanoma. To be noted: 10 µM.
In the next assay the test system is SK-MEL-2 melanoma. To be noted: 10 µM unless noted.

As to `CCCCC(O)(c1ccc(Cl)cc1)C(CN1CCOCC1)c1ccc(Cl)cc1` (stereo not given), the growth was 17.9% in the assay with K-562 leukemia; 61.2% in the assay on MALME-3M melanoma; 35.8% in the assay with MDA-MB-231 breast; 18.5% with RXF 393 renal; 40.2% in the assay on SF-268 CNS; 40.9% with SF-295 CNS. Further, the growth in the assay on SF-539 CNS is 68.8%; with UACC-257 melanoma, 39.4%; in the assay with M14 melanoma it was 28.6%; in the assay with HCT-15 colon, 34.9%; with HT29 colon it was 53.7%; with SNB-75 CNS it was 39.6%. The growth is 60.1% in the assay with SNB-19 CNS; 23.1% with U251 CNS; 17.6% in the assay on PC-3 prostate; 13.3% with SK-MEL-5 melanoma; 31.1% in the assay with UACC-62 melanoma; 33.9% in the assay on LOX IMVI melanoma. Also, the growth was 54.1% in the assay on SK-MEL-28 melanoma and 50.1% in the assay with SK-MEL-2 melanoma.
Turning to `O=C(N/N=C/c1ccccc1O)C(=O)Nc1ccc(F)cc1`, the growth in the assay with K-562 leukemia is 42.3%; in the assay with MALME-3M melanoma, 70.9%; in the assay with MDA-MB-231 breast, 43.8%; in the assay on RXF 393 renal it was 74.3%; with SF-268 CNS it was 48.8%; in the assay on SF-295 CNS it was 4.78% (active). Also, the growth in the assay with SF-539 CNS is 33.7%; in the assay on UACC-257 melanoma it was 27.2%; in the assay with M14 melanoma, 50%; with HCT-15 colon it was 28.2%; with HT29 colon, 40.9%; in the assay with SNB-75 CNS, 85.5%. Moreover, the growth with SNB-19 CNS is 53.9%; in the assay with U251 CNS, 33.5%; in the assay on PC-3 prostate, 54.7%; with SK-MEL-5 melanoma it was 55.5%; in the assay with UACC-62 melanoma, 35.1%; in the assay on LOX IMVI melanoma, 27.2%. Further, the growth with SK-MEL-28 melanoma is 59.4%; in the assay with SK-MEL-2 melanoma it was 71.6%.
With `CNCCNc1nc2ccccc2c2c(=O)c3cc(F)ccc3sc12`, the growth in the assay on K-562 leukemia is -47.1% (active); in the assay on MALME-3M melanoma, 68.1%; in the assay with MDA-MB-231 breast it was 19.5%; in the assay on RXF 393 renal, 62%; with SF-268 CNS, 44.3%; with SF-295 CNS, 95.2%. Also, the growth was 71.6% in the assay with SF-539 CNS; 54.4% with UACC-257 melanoma; 1.91% (active) in the assay on M14 melanoma; 13.6% with HCT-15 colon; -30.9% (active) in the assay with HT29 colon; 47.4% with SNB-75 CNS. Moreover, the growth is 69.1% in the assay on SNB-19 CNS; -53.3% (active) with U251 CNS; 34% in the assay with PC-3 prostate; 88.1% with SK-MEL-5 melanoma; 22.3% in the assay with UACC-62 melanoma; 17.7% with LOX IMVI melanoma. Besides, the growth in the assay with SK-MEL-28 melanoma was 84.6%; with SK-MEL-2 melanoma, 85.2%.
Turning to `O=C(NCc1ccco1)C1CN(c2ccc(Cl)cc2)N(c2ccc(Cl)cc2)C1=O` (stereo not given), the growth in the assay with K-562 leukemia is 17.9%; in the assay on MALME-3M melanoma it was 37.2%; in the assay with MDA-MB-231 breast it was 59.1%; in the assay with RXF 393 renal, 58.2%; with SF-268 CNS it was 50.9%; with SF-295 CNS it was 30.1%. The growth in the assay with SF-539 CNS is 49.4%; in the assay with UACC-257 melanoma, 69.1%; in the assay on M14 melanoma, 32.1%; in the assay on HCT-15 colon, 28.4%; with HT29 colon, 16.4%; in the assay on SNB-75 CNS, 16.8%. Also, the growth with SNB-19 CNS is 54.4%; with U251 CNS it was 33.9%; with PC-3 prostate, 27%; in the assay on SK-MEL-5 melanoma, 41.8%; in the assay with UACC-62 melanoma, 24.4%; with LOX IMVI melanoma, 45.9%. In addition, the growth in the assay with SK-MEL-28 melanoma was 66.2%; with SK-MEL-2 melanoma it was 49.2%.
For the compound `NCCOc1ncccc1/C=C1\c2ccccc2-c2ccc([N+](=O)[O-])cc21`, the growth is 2.88% (active) with K-562 leukemia; -80.4% (active) in the assay with MALME-3M melanoma; -42.3% (active) in the assay on MDA-MB-231 breast; -88.6% (active) with RXF 393 renal; -12.9% (active) in the assay with SF-268 CNS; -36.6% (active) in the assay with SF-295 CNS. Further, the growth with SF-539 CNS was -83% (active); in the assay on UACC-257 melanoma it was 5.4% (active); with M14 melanoma, -63.3% (active); with HCT-15 colon, -26.4% (active); with HT29 colon it was -6.91% (active); with SNB-75 CNS, -81.1% (active). The growth in the assay with SNB-19 CNS is -6.38% (active); with U251 CNS, -75% (active); in the assay on PC-3 prostate, 3.4% (active); in the assay on SK-MEL-5 melanoma, -97.5% (active); in the assay with UACC-62 melanoma it was -81.5% (active); in the assay on LOX IMVI melanoma, -91.1% (active). The growth in the assay on SK-MEL-28 melanoma is -22% (active); with SK-MEL-2 melanoma it was -21.2% (active).
As for `CCOC(=O)c1c2c(c(C)n1Cc1ccc(OC)cc1)-c1oncc1CC2`, the growth was 92% with K-562 leukemia; 125% in the assay with MALME-3M melanoma; 115% in the assay with MDA-MB-231 breast; 88.1% in the assay with RXF 393 renal; 81.5% in the assay with SF-268 CNS; 91.3% in the assay on SF-295 CNS. In addition, the growth in the assay with SF-539 CNS was 79.5%; in the assay on UACC-257 melanoma, 106%; with M14 melanoma it was 121%; with HCT-15 colon it was 91.3%; in the assay on HT29 colon it was 89.1%; with SNB-75 CNS, 72.9%. Besides, the growth in the assay on SNB-19 CNS is 81.8%; in the assay on U251 CNS it was 86.3%; in the assay on PC-3 prostate, 99.6%; in the assay on SK-MEL-5 melanoma, 98.1%; in the assay on UACC-62 melanoma, 110%; in the assay with LOX IMVI melanoma, 76.6%. The growth in the assay on SK-MEL-28 melanoma was 138%; with SK-MEL-2 melanoma it was 120%.
In the case of `COC(=O)C1=C(C)NC(C)=C(C(=O)OC)C(N2C(=O)CCC2=O)C1` (stereo not given), the growth in the assay with K-562 leukemia was 35.8%; in the assay with MALME-3M melanoma, 80.8%; in the assay on MDA-MB-231 breast, 95.8%; with RXF 393 renal, 104%; in the assay with SF-268 CNS it was 93.9%; with SF-295 CNS, 118%. For the same compound, the growth in the assay with SF-539 CNS was 103%; with UACC-257 melanoma it was 66.5%; with M14 melanoma it was 85%; in the assay with HCT-15 colon it was 78.4%; with HT29 colon, 98.5%; in the assay with SNB-75 CNS, 77.3%. The growth in the assay with SNB-19 CNS is 99.9%; in the assay with U251 CNS, 87.7%; in the assay with PC-3 prostate, 84.6%; in the assay on SK-MEL-5 melanoma, 102%; with UACC-62 melanoma, 83.8%; with LOX IMVI melanoma it was 82.4%. In addition, the growth is 95.5% in the assay with SK-MEL-28 melanoma and 99.1% in the assay on SK-MEL-2 melanoma.
Turning to `NS(=O)(=O)c1ccc(CCN=C=S)cc1`, the growth in the assay with K-562 leukemia is 5.24% (active); in the assay with MALME-3M melanoma it was 40.9%; in the assay on MDA-MB-231 breast it was 15.6%; with RXF 393 renal, -36.3% (active); in the assay on SF-268 CNS, 53.3%; with SF-295 CNS, 105%. Also, the growth with SF-539 CNS was 37.2%; with UACC-257 melanoma, 24.7%; in the assay on M14 melanoma it was 12.6%; in the assay with HCT-15 colon, 0.368% (active); in the assay on HT29 colon, 14.7%; with SNB-75 CNS, 29.1%. The growth was 73.5% with SNB-19 CNS; 27.6% with U251 CNS; 47% in the assay with PC-3 prostate; 74.7% with SK-MEL-5 melanoma; 68.5% in the assay on UACC-62 melanoma; -27.9% (active) with LOX IMVI melanoma. For the same compound, the figures for the growth in the assay on SK-MEL-28 melanoma and in the assay on SK-MEL-2 melanoma were 55% and 63%, respectively.
